LmPK inh: qHTS Assay for Inhibitors of Leishmania Mexicana Pyruvate Kinase (LmPK). Q27686. purified LmPK, Kinase-Glo ATP luminescence, 1 h. Potency, µM (series often up to 57.5 µM), inactives show at the top dose activity change, negative = inhibition, usual class: inhibitors. 0.37% of 290,000 active. AID 1721, 2009; active = well fitted curve in the direction sought with a large enough effect; inconclusive = small, poorly fitted or top-dose-only effect, or another doubt; inactive = no such curve, though single readings can be large; an effect the other way counts as inactive or inconclusive; note: potency is the fitted concentration of half-maximal effect; % is set by controls: 0 for no effect and ±100 for the full control effect
Target sequence (Q27686 whole entry, looked up): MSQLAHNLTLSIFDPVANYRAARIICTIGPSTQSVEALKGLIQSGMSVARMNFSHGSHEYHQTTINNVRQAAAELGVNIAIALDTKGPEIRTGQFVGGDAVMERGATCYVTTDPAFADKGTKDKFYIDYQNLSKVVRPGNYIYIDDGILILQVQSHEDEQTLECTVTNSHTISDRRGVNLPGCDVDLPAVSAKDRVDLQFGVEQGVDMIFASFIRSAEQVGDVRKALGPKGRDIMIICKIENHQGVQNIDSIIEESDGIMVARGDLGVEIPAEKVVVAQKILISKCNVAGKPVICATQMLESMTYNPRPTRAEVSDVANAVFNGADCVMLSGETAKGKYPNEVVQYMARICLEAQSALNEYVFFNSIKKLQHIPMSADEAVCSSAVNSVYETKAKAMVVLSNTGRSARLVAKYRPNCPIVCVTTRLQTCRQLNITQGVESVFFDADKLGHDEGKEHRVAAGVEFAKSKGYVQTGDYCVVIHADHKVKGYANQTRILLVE
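In 50 mM imidazole pH 7.2 with 7 mM MgCl2, LmPK (0.1 nM) turned over PEP (0.5 mM) and ADP (0.1 mM) for 1 h at room temperature. Luciferase read-out of ATP.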
Cycloheximide cs: Cycloheximide Counterscreen for Small Molecule Inhibitors of Shiga Toxin. 12% of 300,000 active. cell reporter, cycloheximide protein synthesis inhibition counterscreen. max response, %; in the data active = max response mostly above about 13%, no sharp cut-off; inactive = mostly below about 14%; note: read at 38.3 µM for the half of the compounds with a filed dose; 0% is about no effect
Tb PYK inh: qHTS of Trypanosoma Brucei Inhibitors. pyruvate kinase (Trypanosoma brucei), Q57TT1. TbPYK enzyme, Kinase-Glo Plus ATP luminescence, 45 min. Potency, µM (doses to about 76.8 µM), inactives show at the top dose activity, negative = inhibition, most hits filed as inhibitors. 0.12% of 410,000 active. AID 624173, 2012; active = well fitted curve in the direction sought with a large enough effect; inconclusive = small, poorly fitted or top-dose-only effect, or another doubt; inactive = no such curve, though single readings can be large; an effect the other way counts as inactive or inconclusive; note: potency is the fitted concentration of half-maximal effect; % is set by controls: 0 for no effect and ±100 for the full control effect; nearly all actives have a fitted effect of over 50% in size
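Luminescence from Kinase-Glo Plus, added after a 45-minute room-temperature reaction, served as the end-point read-out. The enzyme and substrate were preincubated with compound before ADP (130 uM final) initiated turnover. Concentration-effect curves came from normalized qHTS data.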
SARS PLP yeast: qHTS of Yeast-based Assay for SARS-CoV PLP. S. cerevisiae expressing SARS-CoV PLpro, growth rescue. Potency, µM (top dose mostly 32.9 µM), for the others: at the top dose activity, positive = growth rescue, most hits filed as activators. 0.19% of 330,000 active. AID 485353, 2010; note: potency is the fitted concentration of half-maximal effect; 0% is about no effect; nearly all actives have a fitted effect of over 55% in size
NS1 function inh: qHTS Assay for Inhibitors of Influenza NS1 Protein Function; Potency, µM (titrated, usually from 46.1 µM), inactives show at the top dose activity, positive = more growth; 0.4% of 270,000 active; AID 2326, 2010; note: potency is the fitted concentration of half-maximal effect; actives are rising curves; nearly all actives have a fitted effect of over 50% in size
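Growth recovery, yeast-based: influenza A NS1 expressed in S. cerevisiae causes slow growth, and suppressors are detected by OD600. The parent strain without NS1 is used as positive control.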
Shiga toxin inh: A qHTS for Small Molecule Inhibitors of Shiga Toxin. Vero cells, Shiga toxin protein synthesis inhibition reporter. 9.2% of 290,000 active. inhibition, % at 38.7 µM; in the data active = inhibition mostly above about 28%, no sharp cut-off; inactive = mostly below about 43%; note: 0% is about no effect
Numbers without * were called inactive; ? = inconclusive; . = no result shown; + = active, no number; [ ] = another dose, or the depositor's remark. The full list was thinned out, with hits kept by preference. Unless noted, calls come from the whole dose curve.

SMILES	LmPK inh	Cycloheximide cs	Tb PYK inh	SARS PLP yeast	NS1 function inh	Shiga toxin inh
O=C(/C=C/c1ccccc1Cl)c1cccnc1	-16%	5	-22%	-43%	-196%	3
O=C(Cc1cccs1)Nc1nc2c(ccc3ccccc32)s1	-10%	34*	1%	14%	-3%	86*
CCCOc1ccc(C(=O)Nc2ccc(C)cc2[N+](=O)[O-])cc1	-3%	-2	2%	15%	4%	6
O=C(NCc1ccco1)C(=O)c1c[nH]c2ccccc12	-1%	31*	-11%	-2%	-10%	54*
O=c1[nH]c(=O)n(-c2ccccc2F)c(O)c1/C=C1\C=Nc2ccccc21	1%	6.6*	-6%	-1%	5%	20
Cc1cccc(N2CCN(C(=O)C3COc4ccccc4O3)CC2)c1C (configuration not stated)	0%	24*	-3%	-4%	-53%	52*
CCN(CC)C(=O)Cn1cc(SCC(=O)Nc2cc(OC)ccc2OC)c2ccccc21	.	.	2%	.	.	.
CC1CCN(c2cc3c(cc2F)c(=O)c(S(=O)(=O)c2cccc(Cl)c2)cn3Cc2ccccc2)CC1	.	.	-9%	.	.	.
CN(C)NC(=S)Nc1cccc(Cl)c1	-5%	-1	-13%	1%	0%	12
Cc1cccc(CSc2nc(-c3cccs3)ccc2C#N)c1	.	.	0%	.	.	.
CC(N)c1csc(Nc2ccc(S(C)(=O)=O)cc2)n1 (configuration not stated)	.	.	-4%	.	.	.
CCN1/C(=C2/SC(=S)N(C)C2=O)C=Cc2cc(C)ccc21	.	.	-4%	.	.	.
c1ccc(CNc2nc(-c3cccnc3)cs2)cc1	0%	34*	1%	-2%	-4%	48
Cc1ccc(C(=O)N(C)c2nnc(-c3ccncc3)s2)cc1	0%	15*	1%	1%	1%	58*
Cc1ccc(C(=O)NCC(=O)OCC(=O)c2cc(C)n(Cc3ccco3)c2C)cc1	2%	9	-4%	-1%	9%	-7
COc1cnn(-c2cc(Oc3ccc(C)cc3)ncn2)c(=O)c1Cl	2%	-1	-4%	-6%	-8%	-6
CCOc1ncccc1C(=O)OCC(=O)Nc1ccc(-c2nc3ccc(C)cc3s2)cc1	-3%	76*	-5%	-12%	2%	128*
Fc1ccc(C2=NN(c3ccccc3)C(c3ccco3)C2)cc1 (configuration not stated)	-3%	12	1%	-2%	-7%	25
COc1ccc2nc(SCC(=O)C(C)(C)C)[nH]c2c1	6%	43*	-7%	1%	0%	65*
Cc1ccc(NC(=O)c2ccoc2C)cc1C	14µM*	40*	-24%	-67%	-13%	107*
CCc1ccc2nc(NC(=O)CSCc3c(C)noc3C)sc2c1	8%	21*	2%	5%	-15%	68*
CCCSc1nc2c(cnn2-c2ccccc2)c(=O)n1N	-13%	43*	-12%	-1%	-8%	50*
Cc1cc(Cl)c2oc(C(=O)N(C)CCCCN3CCOCC3)c(C)c2c1	-2%	-1	2%	-4%	18%	-2
COc1ccccc1-c1cc(-c2cc(Cl)ccc2O)n[nH]1	-1%	17*	0%	-6%	0%	20
CCCCCCCCC/C(=N\O)c1ccccn1	2%	24*	3%	-24%	-175%	83*
SMILES	LmPK inh	Cycloheximide cs	Tb PYK inh	SARS PLP yeast	NS1 function inh	Shiga toxin inh
COc1ccc(NC(=O)c2ccc3c(=O)n(CC4CCCO4)c(=S)[nH]c3c2)c(OC)c1 (configuration not stated)	-5%	-4	-9%	-9%	3%	-25
O=C(COC(=O)c1ccccc1OC(F)F)Nc1ccc2[nH]c(=O)[nH]c2c1	.	.	-4%	1%	.	.
CCOc1ccc(CCNC(=O)Cn2c(-c3cccs3)cc3ccccc32)cc1	.	.	3%	.	.	.
C/C(=C\C=C\c1ccccc1)C(=O)c1c(C)cc(C)[nH]c1=O	8%[11.5 µM]	5	-5%	-2%	.	14
O=C(Nc1cc(C(F)(F)F)ccc1Cl)C(Sc1n[nH]c(=O)[nH]c1=O)c1ccccc1 (configuration not stated)	2%	-1	-5%	0%	?	-9
Nc1c(Cl)ncnc1N/N=C/c1ccccn1	-18%	25*	-4%	.	-33%	+
COc1ccc(-c2nc(N=Nc3ccc(O)cc3)n[nH]2)cc1	2%	35*	3%	-7%	0%	-8
CCCc1cc(C(=O)NCCc2ccccc2)no1	9%	53*	-5%	-7%	-18%	87*
CCCNS(=O)(=O)c1cc(-c2nn3c(C)nnc3c3ccccc23)ccc1C	.	.	-6%	.	.	.
O=C(NNC1=C(C(=O)C(F)(F)F)CCC1)c1ccccc1O	3%	32	0%	-8%	-92%	37*
COc1nc(-c2ccc(C)cc2)ccc1-c1noc(-c2cccnc2)n1	-1%	-2	-5%	8%	-4%	8
COc1ccc(-c2ccc(CCC(=O)O)n2-c2ccccc2OC)cc1	-4%	8	-25%	5%	22%	-8
CCN(CC)C(=O)CSc1nnc(-c2c[nH]c3ccccc23)o1	2%	40*	3%	0%	18%	.
O=C(NCCc1ccc(F)cc1)C(=O)NCC(c1ccco1)S(=O)(=O)c1cccs1 (configuration not stated)	.	.	-7%	.	.	.
CCOc1cc(C(=O)NC(=S)Nc2cccnc2)cc(OCC)c1OCC	0%	-3	7%	11%	4%	-10
O=C(Nc1ccc(F)cc1F)c1cc2n(n1)C(C(F)(F)F)C1CCCCC1N2 (configuration not stated)	1%	30*	-2%	-8%	-3%	84*
O=C(O)CCn1cc(C=C2C(=O)NC(=O)NC2=O)c(-c2ccc(Br)cc2)n1	-1%	-2	18µM*	-2%	0%	-9
Cc1c(C(=O)NC2CC(C)(C)NC(C)(C)C2)oc2c(Cl)cccc12	.	.	-11%	.	.	.
CCOc1ccc(C(=O)N/N=C(\c2ccccc2)c2ccccn2)cc1	7%	42*	1%	-38%	-64%	61*
O=C(CSc1nnc(Cc2ccsc2)o1)c1ccccc1	2%	21*	3%	0%	7%	55
Cc1ccc(C)c(N(CC(=O)NC2CCCC2)C(=O)c2csnn2)c1	5%	0	5%	-1%	6%	-5
COc1ccc(C(=O)N/N=C(\C)c2ccc(NC(=O)Cc3ccccc3)cc2)c(OC)c1	-10%	2	-1%	2%	19%	-4
N#C/C(=C/c1cn(-c2ccccc2)nc1-c1cccc(S(=O)(=O)N2CCCC2)c1)C(=O)NCc1ccco1	3%	9	-2%	-1%	20%	34*
COc1ccc(CNC(=O)c2ccc(C)cc2)cc1	.	24	.	.	.	39*
CC#CCN1c2ccccc2[C@]23C[C@@H](C(=O)OC)N(S(=O)(=O)c4ccc(Br)cc4)C2=NC(C(=O)OC)=C(C(=O)OC)[C@H]13	-4%[11.5 µM]	.	.	.	.	.

Source: PubChem (National Center for Advancing Translational Sciences (NCATS))
